Source: PubChem (National Center for Advancing Translational Sciences (NCATS))
TRHR PAM = allosteric enhancers of human TRH receptor; TRHR cells, fluo-8 calcium fluorescence, EC20 TRH enhancement; 360,000 compounds, 0.66% hits; P34981; AID 493056; enhancement, % at 2 µM; in the data active means enhancement above about 30%
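TRHR-expressing cells loaded with fluo-8 calcium dye were read kinetically (ex 480/em 530) during compound addition, then stimulated with an EC20 of TRH (10 nM final). Enhancement of the Gq-mediated intracellular calcium response was scored.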
TRHR ag = agonists of human TRH receptor | 360,000 compounds, 0.18% hits | P34981 | activation, % at 2 µM | AID 493084 | TRHR cells, calcium flux fluo-8, FDSS agonist mode; in the data active means activation above about 30%
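Fluo-8-loaded TRHR cells; 10 s baseline, compound added, kinetic Ca2+ fluorescence read 1/s, agonist mode.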
TRPV1 agonist = agonists of human vanilloid receptor 1 (TRPV1). activation, % at 8.33 µM. Q8NER1. AID 540275. 320,000 compounds, 0.19% hits. TRPV1-expressing cells, Fluo-8 calcium influx, agonist mode; in the data active means activation above about 80%; inconclusive means between about 30% and that limit
Target sequence (Q8NER1 whole entry, looked up): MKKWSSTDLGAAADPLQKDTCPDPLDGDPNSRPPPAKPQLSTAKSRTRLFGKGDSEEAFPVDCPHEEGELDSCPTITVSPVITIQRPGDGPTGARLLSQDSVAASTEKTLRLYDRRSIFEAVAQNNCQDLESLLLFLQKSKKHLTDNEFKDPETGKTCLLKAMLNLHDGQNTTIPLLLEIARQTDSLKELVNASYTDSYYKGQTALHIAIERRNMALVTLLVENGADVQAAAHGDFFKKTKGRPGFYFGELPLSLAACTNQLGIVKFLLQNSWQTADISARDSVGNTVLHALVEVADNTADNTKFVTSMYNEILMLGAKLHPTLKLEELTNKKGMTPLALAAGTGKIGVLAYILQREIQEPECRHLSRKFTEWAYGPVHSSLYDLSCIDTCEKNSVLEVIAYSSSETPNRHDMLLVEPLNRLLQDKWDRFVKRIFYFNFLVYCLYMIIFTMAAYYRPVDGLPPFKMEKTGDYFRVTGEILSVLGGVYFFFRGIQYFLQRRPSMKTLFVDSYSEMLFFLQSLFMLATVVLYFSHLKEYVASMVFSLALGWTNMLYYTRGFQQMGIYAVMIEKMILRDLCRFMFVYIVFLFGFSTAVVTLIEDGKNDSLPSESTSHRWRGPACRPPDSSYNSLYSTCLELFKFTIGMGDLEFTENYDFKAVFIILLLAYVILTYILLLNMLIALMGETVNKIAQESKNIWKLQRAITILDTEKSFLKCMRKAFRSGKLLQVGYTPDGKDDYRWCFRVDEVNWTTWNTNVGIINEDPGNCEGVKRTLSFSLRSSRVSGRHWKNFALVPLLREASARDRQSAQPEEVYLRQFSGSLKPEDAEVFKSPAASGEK
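Fluo-8 calcium influx in TRPV1-expressing cells, kinetic read (ex 480/em 520 nm). Compound added and read 3 min for agonist activity, followed by capsaicin at EC20 final and 2 min further read for enhancement.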
TRPML1 agonist = activates the human TRPML1 channel | Q9GZU1 | TRPML1-expressing cells, Ca2+ dye fluorescence, FDSS | activation, % (test concentration not listed) | 410,000 compounds, 0.12% hits | AID 624414; in the data active means activation above about 50%; inconclusive means mostly about 30% to 49%
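Tet-induced TRPML1-DL cells, 1,500 per well, cultured overnight, were loaded with a no-wash Ca2+ dye for 45–90 min. Calcium fluorescence was recorded on the FDSS for 110 s after compound addition, before the EC80 agonist (4 uM 54-4) was added.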
TRPV1 PAM = enhances activation of the human vanilloid receptor TRPV1; 320,000 compounds, 0.02% hits; Q8NER1; AID 540277; potentiation, % at 8.33 µM; TRPV1-expressing cells, Fluo-8 calcium influx, capsaicin EC20 potentiation; in the data active means potentiation above about 80%; inconclusive means between about 30% and that limit
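Cells expressing TRPV1 were dye-loaded with Fluo-8 and read kinetically: 10 s baseline, 3 min after compound (agonist portion), then 2 min after EC20 capsaicin (allosteric enhancer portion). Calcium-bound dye fluorescence at 480/520 nm.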
TRPML1 inh = inhibitors of human TRPML1 channel | Q9GZU1 | TRPML1-inducible cells, Ca2+ dye fluorescence, FDSS; active compounds read low; inhibition of EC80 agonist-evoked calcium signal | activity change, negative = inhibition, % (test concentration not listed) | 390,000 compounds, 0.02% hits; in the data active means activity change below about -50%; inconclusive means between about -30% and that limit;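 further: stimulus is agonist 54-4 at its EC80 concentration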
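TRPML1-DL cells, Tet-induced overnight (~16 h, 37 °C) at 1,500 cells/well, were loaded with Ca8 no-wash dye plus quencher for 45-90 min at room temperature. Compounds were pinned during FDSS kinetic reading; agonist 54-4 at EC80 (4 uM final) then added.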
Hits are given with their value; i = inactive; ? = inconclusive; nt = no result shown. Rows were chosen to be rich in hits. Some 0.99% of all compounds tested hit in one or more screens of this group.

SMILES	TRHR PAM	TRHR ag	TRPV1 agonist	TRPML1 agonist	TRPV1 PAM	TRPML1 inh
Cc1cccc(C)c1OCCN1C(=O)NC(C)(c2ccccc2)C1=O (stereo not given)	40	i	i	i	i	i
CCCCN(CCCC)S(=O)(=O)c1ccc(C(=O)Nc2sc3c(c2C(N)=O)CCN(CC)C3)cc1	i	i	nt	i	nt	i
COc1ccc(OC)c(/C=C/c2c3ccccc3cc[n+]2C)c1	nt	nt	nt	i	nt	nt
CCOC(=O)C1C(=O)C=C(c2ccc(C)cc2)CC1c1ccccc1 (stereo not given)	i	i	i	i	i	i
Cc1ccc(S(=O)(=O)N2CCOC2CNC(=O)C(=O)NCCN(C)C)cc1 (stereo not given)	37	i	i	i	?	i
O=C(CNC(=O)c1ccc(Br)o1)NCC(=O)OCc1ccccc1	30	i	i	i	i	i
Cc1ccc(Cn2ccc(=O)c(OCc3c(Cl)cccc3Cl)c2C)cc1	39	i	i	i	?	i
O=Cc1ccc(N2CCOCC2)cc1	nt	nt	nt	i	nt	nt
CCOC(=O)C1CCN(C(=O)Cn2nc(CC)n3c(cc4sccc43)c2=O)CC1	30	i	nt	i	nt	i
Cc1csc[n+]1CC(=O)c1ccccc1	nt	nt	nt	i	nt	nt
C(=C\c1ccnc2ccccc12)/c1ccc(-[n+]2cc[n+](-c3ccc(/C=C/c4ccnc5ccccc45)cc3)cc2)cc1	nt	nt	nt	i	nt	nt
CN(C)/C=N/c1cc(=O)[nH]c(=O)n1CC1CC1	i	i	i	i	i	i
N#CC(C#N)=Cc1ccc(NC(=O)c2ccc(Br)cc2)cc1	i	i	113.4	i	i	i
O=C(NCc1ccco1)c1cccc(S(=O)(=O)N2CCCCC2)c1	i	i	i	i	i	i
CC(=O)NC(=S)Nc1ccc(S(=O)(=O)N2CCOCC2)cc1	32	i	i	i	i	i
O=C1c2ccccc2CN1CCSC(=S)N1CCSCC1	i	i	90	nt	i	nt
Fc1ccc(CCNc2ncnc3nc[nH]c23)cc1	nt	nt	nt	i	nt	nt
CCN1/C(=C/C=C/c2oc3ccc4ccccc4c3[n+]2CC)Oc2ccc3ccccc3c21	i	31	i	63	i	i
S=C(NCc1ccco1)N1CCN(c2ccc(Cl)cc2)CC1	40	i	i	i	i	i
COc1cccc(C(=O)NC(C)CCc2ccccc2)c1 (stereo not given)	33	i	i	i	i	i
Nc1cccc(N2C(=O)c3cccc4c(N)ccc(c34)C2=O)c1	i	127	i	55	i	i
Cc1ccc2oc(-c3ccc(C)c(NC(=O)COc4ccc(Cl)cc4)c3)nc2c1	nt	nt	nt	i	nt	nt
OCCN(CCO)c1ccc(/C=C/c2ccnc3ccccc23)cc1	nt	nt	nt	i	nt	nt
NC(=O)C1CCN(c2nc(C3CC3)nc3c2nnn3Cc2ccccc2)CC1	30	i	i	i	i	i
Cc1c(F)cccc1Cn1cnc2c(cnn2C(C)(C)C)c1=O	nt	nt	nt	i	nt	i
SMILES	TRHR PAM	TRHR ag	TRPV1 agonist	TRPML1 agonist	TRPV1 PAM	TRPML1 inh
CCOC(=O)COc1ccc(/C=C2/C(=O)NN(c3ccc(F)cc3)C2=O)cc1OC	38.1	i	i	i	i	i
COc1cccc(NC(=O)C(OC(=O)CNC(=O)c2ccccc2)c2ccccc2)c1 (stereo not given)	i	i	nt	nt	nt	nt
O=C(Nc1cccnc1)c1ccc(-c2ccccc2)cc1	i	i	87	i	i	i
O=C(CN1CCN(c2ccc(Cl)cc2)CC1)Nc1ccc(Cl)c(C(F)(F)F)c1	i	i	nt	i	nt	i
COc1ccc(N(CC(=O)NC2CCCCC2)C(=O)c2ccc(C)s2)cc1OC	32	i	i	i	i	i
Cc1cc2c(s1)c1cnn(Cc3ccc(C(=O)O)cc3)c(=O)c1n2C	i	i	nt	nt	nt	nt
COc1cc(-c2c(C(C)=O)c(C)nc3c2C(=O)c2ccccc2-3)cc(OC)c1OC	i	i	i	i	i	i
CCOC(=O)N1N=C(c2ccc(OC)cc2)CC1(O)C(F)(F)F (stereo not given)	32	i	i	i	i	i
Nc1ccc(/C=C/c2nccc3ccccc23)cc1	nt	nt	nt	i	nt	nt
CCOC(=O)c1ccc(NC(=O)NCc2ccccc2OC)cc1	i	i	83.6	i	i	i
CC(C)Oc1ccc(C(=O)Nc2ccc([N+](=O)[O-])cc2)cc1	i	i	?	i	i	i
CCCc1cc(Nc2ccccc2C)n2ncnc2n1	35.4	i	i	i	i	i
C=CCN(CC=C)c1ccc(/C=C/c2ccnc3ccccc23)cc1	nt	nt	nt	i	nt	nt
Cc1nc(NCC(=O)c2c[nH]c3ccccc23)sc1C	nt	nt	nt	i	nt	nt
COc1ccc(NC(=O)c2cc(OC)c(OC)c(OC)c2Br)cc1OC	39	i	i	i	i	i
COC(=O)[C@@H](NC(=O)N1CCN(C(=O)C2COc3ccccc3O2)CC1)C(C)C (stereo not given in full)	i	i	i	i	i	-60
O=C(Nc1cccnc1)c1ccc(N2CCCC2)c([N+](=O)[O-])c1	i	i	84	i	i	i
NC(=O)c1c(NC(=O)c2ccccc2)sc2c1CCN(Cc1ccccc1)C2	i	53	i	i	i	i
Cc1cc[n+](CCC2CCCCC2)c2ccccc12	nt	nt	nt	i	nt	nt
O=C(C[n+]1cccc(Br)c1)c1ccc2ccccc2c1	nt	nt	nt	i	nt	nt
Nc1ccc2nc3c(=O)n(CCc4ccccc4)c(=O)[nH]c3nc2c1	58	164	107	75	i	i
CC(C)(C)c1ccc(OCCn2c(CCNC(=O)C3CCCCC3)nc3ccccc32)cc1	nt	nt	nt	i	nt	nt
CC(C)(C)c1ccc(C(=O)Nc2ccc(C=C(C#N)C#N)cc2)cc1	i	i	89.4	i	i	i
CC(C)(C)c1ccc(C(=O)NC(=S)NNC(=O)c2cccs2)cc1	i	34	?	74	i	i
O=C(Nc1ccncc1)Nc1ccc(F)c(Cl)c1	36	i	?	i	i	i
SMILES	TRHR PAM	TRHR ag	TRPV1 agonist	TRPML1 agonist	TRPV1 PAM	TRPML1 inh
COc1cc2c(NC3CCN(C)CC3)nc(N3CCCN(C)CC3)nc2cc1O	nt	nt	nt	i	nt	nt
COc1ccc(CN2CC[C@H]3C=CC[C@@H](C(=O)Nc4ccccc4)[C@H]3C2=O)cc1OC	nt	nt	nt	i	nt	nt
Cc1ccc(N(C(C)C(=O)N2CCN(Cc3ccccc3)CC2)S(C)(=O)=O)cc1 (stereo not given)	36.7	i	i	i	i	i
CC(C)(C)n1ncc2c(=O)n(Cc3ccccc3C(F)(F)F)cnc21	nt	nt	nt	i	nt	i
CN(Cc1ccccc1)/[N+]([O-])=N/Oc1ccc([N+](=O)[O-])cc1[N+](=O)[O-]	nt	nt	nt	i	nt	i
CCC(=O)Nc1ccc(NC(=O)c2ccc3c(c2)OCO3)cc1	i	i	i	i	i	i
